Screening data as filed in PubChem BioAssay.
Only some compounds are listed: those with a hit (about 19% of all), similar ones and a draw of the others.
TDP1 cell CPT: growth inhibition of DT40 Tdp1-/-;hTDP1 cells with camptothecin (screen for TDP1 inhibitors); chicken DT40 Tdp1-/-;hTDP1 cells + 20 nM CPT, ATP luminescence, 48 h; Potency, µM (titrated, usually from 46.2 µM), hits mostly inhibitors; actives 12% (n = 420,000); also: nearly all actives have a fitted effect of over 55% in size
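Cell growth measured by CellTiter-Glo luminescence after a minimum 48 h, 37 C compound exposure with 20 nM CPT in Tdp1-knockout DT40 cells stably expressing hTDP1, seeded 400/well; qHTS titration format.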
TDP1 inh: TDP1 (human) enzyme inhibition. Potency, µM (highest dose often 130 µM), most hits filed as inhibitors. recombinant TDP1, AlphaScreen DNA substrate cleavage. AID 485290. Q9NUW8. actives 0.28% (n = 350,000); also: nearly all actives have a fitted effect of over 40% in size
Target sequence (Q9NUW8 whole entry, looked up): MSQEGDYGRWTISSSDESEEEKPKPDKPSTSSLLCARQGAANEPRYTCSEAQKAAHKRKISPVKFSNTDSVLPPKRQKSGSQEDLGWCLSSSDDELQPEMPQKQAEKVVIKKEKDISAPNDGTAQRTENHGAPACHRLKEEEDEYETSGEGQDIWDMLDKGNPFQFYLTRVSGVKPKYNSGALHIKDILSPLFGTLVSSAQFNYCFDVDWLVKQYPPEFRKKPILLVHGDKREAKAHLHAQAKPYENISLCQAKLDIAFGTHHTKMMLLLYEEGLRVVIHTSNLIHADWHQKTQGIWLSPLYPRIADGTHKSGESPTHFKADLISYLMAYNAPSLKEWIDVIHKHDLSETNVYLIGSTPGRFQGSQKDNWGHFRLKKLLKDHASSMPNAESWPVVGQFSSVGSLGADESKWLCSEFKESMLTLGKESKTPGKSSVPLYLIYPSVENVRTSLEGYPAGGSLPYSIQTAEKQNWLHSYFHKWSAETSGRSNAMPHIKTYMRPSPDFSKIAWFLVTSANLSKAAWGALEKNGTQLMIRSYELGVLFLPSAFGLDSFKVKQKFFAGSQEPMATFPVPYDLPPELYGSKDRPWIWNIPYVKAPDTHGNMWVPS
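E. coli-derived human Tdp1, 1 nM final. Cpd preinc 15 min RT; substrate 15 nM final, 5 min RT; AS bead mix 10 ug/ml final, 10 min RT. Signal loss = tyrosine-FITC cleavage. No-enzyme wells = max signal.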
TGFb inhibitor: inhibitors of TGF-b signaling. HepG2 CAGA-GFP TGF-b/SMAD3 reporter, GFP fluorescence, 18 h; TGF-beta stimulated, 500 pg/mL final. Potency, µM (series often up to 46.1 µM), usual class: inhibitors. actives 1.2% (n = 410,000). AID 588855; also: nearly all actives have a fitted effect of over 65% in size
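Inhibition was scored as loss of TGF-beta-induced (500 pg/mL final, 18 hours, 37 degrees C) GFP in HEPG2 cells carrying a CAGA-GFP reporter, in DMEM with 1% FBS. Well GFP was summed per cell; Activity was normalised to unstimulated and stimulated DMSO wells, then concentration-response fitting.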
DT40 TDP1 no CPT: qHTS for Inhibitors of human tyrosyl-DNA phosphodiesterase 1 (TDP1): qHTS in cells in absence of CPT | DT40 Tdp1-/- hTDP1 cells, no CPT, ATP luminescence, 48 h | Potency, µM (highest dose often 46.2 µM), usual class: inhibitors | actives 15% (n = 420,000); also: nearly all actives have a fitted effect of over 55% in size
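Stably hTDP1-transfected Tdp1-null chicken DT40 cells were treated with library compounds minus camptothecin and grown for at least 48 hr at 37 °C, after which cellular ATP was quantified by luminescence.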
IL1B secr inh: blocks inflammasome-driven IL-1 beta release | THP-1 LPS/ATP IL-1B secretion, AlphaLISA, 16 h; stronger effect = lower value | activity change, % at 57.5 µM | actives 4.7% (n = 360,000) | AID 743279; in the data active = activity change below about -50%; inconclusive = mostly about -30% to -49%
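Secreted IL-1B measured by AlphaLISA bead assay after 16 h compound exposure of THP-1 cells; compounds (final up to 57.5 uM) added 1 h before LPS (250 ng/mL) and ATP (1.25 mM) stimulation; lower signal means less secretion.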
HepG2 viability: kills HepG2 cells in TGF-b inhibitor counter-screen; HepG2 CAGA-GFP viability, ATP luminescence, 18 h; Potency, µM (series often up to 46.1 µM), actives largely listed as cytotoxic; actives 0.76% (n = 410,000); AID 588856
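HepG2 CAGA-GFP cells (1000/well, DMEM with 1% FBS) received compound, then TGF-beta at 500 pg/mL final, and were incubated 18 hours at 37 degrees C. Viability was read by CellTiter-Glo luminescence. Media-only wells were set as complete cell-killing and DMSO as no toxicity.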
Each line names hits and unclear results; the compound was inactive in the other large screens; ! = a repeat was not active. Unless noted, calls follow the shape of the dose curve; as a rule, active = well fitted curve in the direction sought with a large enough effect; inconclusive = small, poorly fitted or top-dose-only effect, or another doubt; inactive = no such curve, though single readings can be large; an effect the other way counts as inactive or inconclusive.

CC(=O)[C@@]1(O)CC[C@H]2[C@@H]3C[C@H](C)C4=CC(=O)C=C[C@]4(C)[C@@]3(F)[C@@H](O)C[C@@]21C	TDP1 cell CPT inconclusive, IL1B secr inh -79
COc1cc(C2c3c(-c4ccc(C)cc4)n[nH]c3C(=O)N2c2ccc(F)cc2)ccc1O (centres undefined)	TDP1 cell CPT inconclusive, TGFb inhibitor 11µM, DT40 TDP1 no CPT inconclusive (no result: TDP1 inh, IL1B secr inh)
Cc1ccc(CN2CCN(Cc3c(C)nn(-c4ccc(F)cc4)c3C)CC2CCO)o1 (centres undefined)	none
CCCCOc1ccc(Cn2c(=O)sc3ccccc32)cc1OC	TDP1 cell CPT inconclusive, DT40 TDP1 no CPT inconclusive (no result: IL1B secr inh)
COC(=O)c1cccc(Nc2ncnc3sccc23)c1	TDP1 cell CPT 21µM, DT40 TDP1 no CPT inconclusive
Cc1ccc(C(C(=O)NC2CCCC2)N(C(=O)Cc2cccs2)c2ccc(C)c(C)c2)o1 (centres undefined)	TDP1 cell CPT inconclusive, TGFb inhibitor inconclusive, DT40 TDP1 no CPT 22µM, IL1B secr inh -74
COc1ccccc1N(CCC#N)C(=S)Nc1ccc(S(=O)(=O)N2CCOCC2)cc1	DT40 TDP1 no CPT inconclusive
COc1cc(/C=C2/SC(=S)N(Cc3ccccc3)C2=O)ccc1OCC(=O)O	none (no result: TDP1 inh)
Cn1c2ccccc2c2c(C(=O)N3CCN(C(=O)c4ccco4)CC3)cn(C3CCCCC3)c(=O)c21	TDP1 cell CPT inconclusive, DT40 TDP1 no CPT inconclusive
CCOc1cc2c(cc1OCC)C(CC(=O)O)N(C(=O)Nc1ccc(Br)c(C)c1)CC2 (centres undefined)	DT40 TDP1 no CPT inconclusive (no result: IL1B secr inh)
COc1ccc(OC)c(C(c2nnnn2C2CCCC2)N2CCN(c3ccc(F)cc3)CC2)c1 (centres undefined)	TDP1 cell CPT inconclusive, DT40 TDP1 no CPT inconclusive
CCOC(=O)C1CCCN(C(=O)c2cc(-c3ccccc3)nc3ccccc23)C1 (centres undefined)	none
CSCc1nnc(NC(=O)c2ccc(S(=O)(=O)N(CC(C)C)CC(C)C)cc2)o1	none (no result: TDP1 cell CPT, TGFb inhibitor, DT40 TDP1 no CPT, IL1B secr inh, HepG2 viability)
Cc1cc(C)cc(NC(=O)CN2CCc3ccccc3C2)c1	none
O=C(CCC(=O)OCC(=O)c1ccc(C(F)(F)F)cc1)OCC(=O)c1ccc(C(F)(F)F)cc1	none (no result: TDP1 inh)
CC(=O)c1cc(-c2ccccc2)n(CC(=O)Nc2cccc(C)c2)c1C	TDP1 cell CPT 18µM, DT40 TDP1 no CPT 15µM
COC(=O)C(NC(=O)c1ccccc1)c1ccccc1 (centres undefined)	none
CCCNC(=O)c1nnsc1S(=O)c1ccc(Cl)cc1 (centres undefined)	TDP1 cell CPT 0.41µM, TGFb inhibitor inconclusive, DT40 TDP1 no CPT 0.52µM, IL1B secr inh -102
CCCCCCn1c(SCCC)nc2c1c(=O)[nH]c(=O)n2C	DT40 TDP1 no CPT 10µM
CCc1ccc(-c2cc(C(=O)N/N=C/c3ccco3)[nH]n2)cc1	DT40 TDP1 no CPT inconclusive
Nc1c(C(=O)Nc2ccc(S(=O)(=O)N3CCCC3)cc2)sc2nc3cc4c(cc3cc12)CCC4	TDP1 cell CPT 6.5µM, DT40 TDP1 no CPT 6.5µM
NC(c1ccccc1)c1cccs1 (centres undefined)	none (no result: TDP1 inh)
CC(C)C(c1nnnn1C1CCCC1)N1c2ccccc2CC1C (centres undefined)	TDP1 cell CPT 21µM, DT40 TDP1 no CPT 13µM
O=C(CCCCn1c(=O)c2ccccc2n(Cc2ccc(Cl)cc2)c1=O)NCc1ccco1	TDP1 cell CPT inconclusive, DT40 TDP1 no CPT 16µM
CCc1ccc2c(c1)-c1ccccc1S(=O)(=O)N2CC(=O)N1CCC(C)CC1	TDP1 cell CPT 16µM, DT40 TDP1 no CPT 18µM (no result: IL1B secr inh)
C=C(C)c1cccc(C(C)(C)NC(=O)N2CCCC2)c1	none
